Screens deposited in PubChem by several laboratories.
CTSL1 counter – blocks F. hepatica cathepsin L1 in PFM18AAP counter-screen | recombinant F. hepatica cathepsin L1, Z-Leu-Arg-MCA fluorescence | inhibition, % at 5.96 µM | 0.49% of 300,000 active;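 active = inhibition above the mean of all tested compounds plus 3 SD, set per screening campaign, cut at about 17% in these data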;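 also: 0% = plate median of test compound wells and 100% = 1 µM Z-Phe-Ala-diazomethylketone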
Rin1 Abl inh – human Rin1-Abl interaction inhibition. AID 588664. TR-FRET Rin1/Abl binding, biochemical. 0.4% of 360,000 active. inhibition, % at 7.35 µM. P00519+Q13671; in the data active = inhibition above about 5%, passing the limit was not always enough
M18AAP inhibitor – blocks P. falciparum M18 aspartyl aminopeptidase; recombinant PfM18AAP, H-Glu-NHMec fluorogenic cleavage; inhibition, % at 7.35 µM; 1.2% of 290,000 active; AID 1822;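 active = inhibition above the campaign mean inhibition over all tested compounds plus 3 SD, cut at about 28% in these data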;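 also: 0% = plate median of test compound wells and 100% = 2 mM ZnCl2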
Calb FLC – affects C. albicans growth with fluconazole | growth inhibition, % (no concentration beside the values) | 0.57% of 300,000 active | C. albicans CaCi-2 (fluconazole-resistant clinical isolate) + fluconazole, Alamar Blue growth, 48 h | AID 1979;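 active = growth inhibition above about 58% in most replicates, limit read from the data, passing the limit was not always enough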;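 also: all wells also contain fluconazole at 8 µg/ml as a sub-toxic cotreatment; 0% = median of DMSO wells and 100% = median of geldanamycin control wells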
* = called active by the depositor; ? = inconclusive; / = no result shown. Hits are enriched below; roughly 2.1% of the tested compounds scored in any of these assays.

SMILES	CTSL1 counter	Rin1 Abl inh	M18AAP inhibitor	Calb FLC
O=C(O)c1ccc(NC(=O)c2ccco2)c(NC(=O)c2ccco2)c1	-6	2	-7	-8
COC(=O)C1=C(C)NC(=O)NC1c1ccc(-c2ccc(Cl)cc2)o1 (centres undefined)	0	3	5	4
CCOC(=O)c1ccccc1NC(=O)C1CC(=O)N(C2CCCC2)C1 (centres undefined)	/	1	/	/
O=C(NCCNC(=O)C(c1ccccc1)c1ccccc1)c1ccco1	-1	-1	5	111*
Cc1ccc(N2CCN(C(=O)CN3C(=O)c4ccccc4C3=O)CC2)cc1	21*	4	12	-4
CC(C)C[C@H](NC(=O)C1(c2ccccc2)CCN(C(=O)OC(C)(C)C)CC1)C(=O)N1CCC[C@H]1C(=O)O	41*	-2	-3	-1
Cc1ccc(OCC(=O)N/N=C\c2c(C)[nH]n(-c3ccccc3)c2=O)c([N+](=O)[O-])c1	3	1	9	106*
OC1C2COC(O2)C2OC(c3ccccc3)OC12 (centres undefined)	/	-4	/	/
Cc1nnc2sc(SCC(=O)N3CCC(C)CC3)nn2c1=O	47*	0	7	-2
Cc1cc2c(c(=O)n1Cc1ccccn1)C(c1ccc3c(c1)OCO3)C(C#N)=C(N)O2 (centres undefined)	0	2	6	-8
COc1ccc(C(=O)NCC(C)(C)N2CCOCC2)cc1S(=O)(=O)N1CCCC1	/	1	/	/
CCCOCc1ccc(O)c2ncccc12	4	-1	-9	90*
O=C1NC(=O)/C(=C\c2ccc(Br)o2)S1	7	2	11	87*
O=C(COC(=O)c1ccc[n+]([O-])c1)Nc1ccc([N+](=O)[O-])cc1Cl	/	1	/	/
Cc1cccnc1NC(=O)c1cc2ccccc2oc1=O	1	2	-5	22
CCCCNC(=O)c1onc(CSc2ccc(Cl)cc2)c1C(=O)O	0	0	2	-4
COc1ccc2oc(=O)c(/C(C)=N/Nc3ccccc3)cc2c1	4	-2	1	8
O=C(CSc1nc(-c2ccco2)cc(C(F)(F)F)n1)NCCc1ccccc1	3	0	-2	98*
Cc1ccc(C(=O)C2=C(O)C(=O)N(Cc3ccco3)C2c2cccc(Br)c2)o1 (centres undefined)	18*	0	19	?
Cc1cnc(C(=O)OC(C(=O)Nc2cc(C(F)(F)F)ccc2Cl)c2ccccc2)cn1 (centres undefined)	-27	-1	2	14
CCc1nc2c(OCc3cccc(Cl)c3)cccn2c1N(C)C(C)=O	/	0	/	/
Cc1c(CCOC(=O)C23CC4CC(CC(C4)C2)C3)sc[n+]1Cc1ccccc1	-2	-1	-9	57
O=C(COC(=O)C1CCN(c2ccc(C(F)(F)F)cn2)CC1)c1ccc(F)cc1	18*	-1	/	/
O=C(Nc1ccn(C2CC(OC(=O)c3ccccc3)C(CO)O2)c(=O)n1)c1ccccc1 (centres undefined)	1	9.1*	-2	18
O=C(C[n+]1cc(-c2ccc(Cl)c(Cl)c2)n2c1CCC2)N1c2ccccc2Sc2ccccc21	-2	1	3	107*
SMILES	CTSL1 counter	Rin1 Abl inh	M18AAP inhibitor	Calb FLC
CC1(C2CC2)NC(=O)N(CC(=O)Nc2ccc(C(F)(F)F)cc2)C1=O (centres undefined)	/	1	/	/
O=C(CCl)N1N=C(c2cccs2)CC1c1ccco1 (centres undefined)	27*	0	12	3
O=[N+]([O-])c1ccc(C(=Nc2cccc3ccccc23)N2CCOCC2)cc1	2	-2	-6	100*
Clc1ccc(Sc2cc(Cl)c(-c3ccccc3)nn2)cc1	3	3	-10	0
CCCCN(CCCC)S(=O)(=O)c1ccc(C(=O)Nc2nnc(COC)o2)cc1	2	-3	-3	88*
O=C(c1cccn2c(=O)c3ccc(Cl)cc3nc12)N1CCN(Cc2ccc3c(c2)OCO3)CC1	2	-4	-3	14
CC1(C)CC(=O)C=C(Nc2ccc3c(c2)CCC3)C1	2	/	-6	8
O=C(NCSc1ccnc(SCNC(=O)c2ccccc2)n1)c1ccccc1	19*	3	38*	8
N#Cc1csc(CCNC(=O)c2ccccc2)n1	/	1	/	/
C=CCOc1ccc(/C(O)=C2/C(=O)C(=O)N(CCCn3ccnc3)C2c2ccco2)cc1 (centres undefined)	-1	-1	3	3
CCOC(=O)C1CN(S(=O)(=O)c2ccccc2)CCN1S(=O)(=O)c1ccccc1 (centres undefined)	3	1	3	12
COc1cccc(-c2cnc(C(O)c3ccc(Cl)c(F)c3)[nH]2)c1 (centres undefined)	/	-1	/	/
CCC/C=N/Nc1nc2ccccc2s1	1	1	35*	-25
CN(c1ccccc1)S(=O)(=O)c1ccc2c(c1)OCCO2	/	0	/	/
NNC(=O)c1nn(-c2ccccc2)cc1O	5	/	28*	10
COc1ccccc1N1CCN(C(=O)c2cc3ccccc3[nH]2)CC1	18*	2	-5	11
